Hits are enriched below; roughly 9.3% of the tested compounds scored in any of these assays.
NPC1 prom act: NPC1 promoter activation; Huh7 NPC1 promoter luciferase reporter, 24 h; Potency, µM (titrated, usually from 9.22 µM), for inactives: at the highest dose activation, actives largely listed as activators; 320,000 compounds, 2.4% hits; AID 485313; note: % of control where 0% means no effect; nearly all actives have a fitted effect of over 60% in size
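Compounds in DMSO were transferred onto Huh7 NPC1-luciferase reporter cells pre-incubated 2 h; after 24 h at 37 °C, Amplite reagent was dispensed and luminescence recorded 10 min later.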
ELG1 genotoxic: induces genotoxicity in HEK293T cells with luciferase-tagged ELG1; HEK293T ELG1-luciferase reporter, luminescence, 16 h; Potency, µM (doses to about 46 µM), for the others: at the highest dose activity change, positive = activation, most hits filed as activators; 330,000 compounds, 1.3% hits; note: % of control where 0% means no effect; nearly all actives have a fitted effect of over 60% in size
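Screening used a luciferase reporter fused to human ELG1 in HEK293T cells. Luminescence was read on a CCD plate imager after 16 hr exposure and 30 min ONE-Glo incubation.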
Rab9 promoter act: activates the Rab9 promoter. Huh7 Rab9 promoter-luciferase reporter, luminescence, 24 h. AID 485297. 320,000 compounds, 2.8% hits. Potency, µM (top dose mostly 9.22 µM), inactives show top-dose activation, negative = inhibition, usual class: activators; note: % of control where 0% means no effect; nearly all actives have a fitted effect of over 60% in size
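Cell-based reporter: Huh7 stable for Rab9 promoter-driven luciferase, plated in reduced-serum medium with 10% FBS at 1500 cells/well, compound-treated 24 h at 37 °C, luminescence read after 10 min reagent.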
FLuc counter: firefly luciferase modulation, counter-screen for miR-21 project; Potency, µM (highest dose often 57.5 µM), for the others: at the top dose activity change, negative = inhibition, hits mostly inhibitors; purified FLuc, Km substrates, luminescence inhibition; 360,000 compounds, 6.9% hits;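 note: plate controls were vehicle for no effect and reference inhibitor for full effect; nearly all actives have a fitted effect of over 55% in size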
Target sequence (P08659 whole entry, looked up): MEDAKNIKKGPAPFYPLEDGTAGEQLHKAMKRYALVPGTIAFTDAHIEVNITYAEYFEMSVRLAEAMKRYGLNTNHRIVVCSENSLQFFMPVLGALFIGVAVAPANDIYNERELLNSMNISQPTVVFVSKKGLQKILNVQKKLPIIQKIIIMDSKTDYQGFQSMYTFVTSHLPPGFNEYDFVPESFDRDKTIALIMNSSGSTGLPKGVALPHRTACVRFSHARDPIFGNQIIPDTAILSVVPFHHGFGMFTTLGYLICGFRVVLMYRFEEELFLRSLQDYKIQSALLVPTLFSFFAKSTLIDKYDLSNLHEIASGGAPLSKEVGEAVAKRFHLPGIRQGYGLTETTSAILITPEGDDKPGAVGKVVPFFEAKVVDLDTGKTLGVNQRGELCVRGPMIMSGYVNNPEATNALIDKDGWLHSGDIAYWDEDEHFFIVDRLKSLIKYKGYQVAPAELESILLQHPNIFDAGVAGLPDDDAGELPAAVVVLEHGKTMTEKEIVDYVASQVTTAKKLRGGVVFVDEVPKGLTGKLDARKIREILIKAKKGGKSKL
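Purified P. pyralis luciferase (10nM final) with 10uM D-luciferin and 10uM ATP (Km levels) in 50mM Tris acetate pH 7.5, 10mM Mg acetate, 0.01% Tween-20, 0.05% BSA; qHTS 6-point titration, ~60 µM downward; luminescence read.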
SMN2 splice up: SMN2 splice variant enhancement; HEK293 SMN2-luciferase splicing reporter, luminescence, 30-36 h; Potency, µM (top dose mostly 46.1 µM), for inactives: at the highest dose activity change, positive = activation, actives largely listed as activators; 210,000 compounds, 2.8% hits; AID 1458; note: % of control where 0% means no effect; nearly all actives have a fitted effect of over 55% in size
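HEK293 cells carry an SMN2 […]–luciferase reporter in which exon 7 inclusion puts luciferase in frame. Cells were plated 10-12 h before compound addition, then incubated 30-36 h at 37C. ONE-Glo luminescence was read; sodium butyrate at 4.5 mM final served as control.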
ELG1 repair inh: inhibitors of ELG1-dependent DNA repair in HEK293T cells; HEK293T ELG1-luciferase reporter, luminescence, 16 h; DNA damage induced by 5-fluorouridine; AID 504467; 330,000 compounds, 2.3% hits; Potency, µM (series often up to 46.1 µM), without a hit: at the top dose activity change, negative = inhibition, hits mostly inhibitors; note: % is set by controls: 0 for no effect and ±100 for the full control effect; nearly all actives have a fitted effect of over 55% in size
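Overnight (16 hr) co-exposure of 2,000 cells/well to 5-fluorouridine and compound at 37 °C preceded detection. Luciferase was quantified via ONE-Glo luminescence; loss of signal denotes inhibition.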
* = called active by the depositor; ? = inconclusive; . = no result shown; [ ] = remark or other dose. Calls come from the whole dose curve; as a rule, active = well fitted curve in the direction sought with a large enough effect; inconclusive = small, poorly fitted or top-dose-only effect, or another doubt; inactive = no such curve, though single readings can be large; an effect the other way counts as inactive or inconclusive. Potency is the fitted concentration of half-maximal effect.

SMILES	NPC1 prom act	ELG1 genotoxic	Rab9 promoter act	FLuc counter	SMN2 splice up	ELG1 repair inh
Clc1ccc(-c2nc(Cc3ccccc3Cl)no2)cc1	13.5%	11.2%	22.9%	15.1µM*	0.1%	?
CCCn1cnc2cc(NCc3cccc(OC)c3)ccc21	?	15.9%	?	16.9µM*	12.6µM*	?
Cc1c(NC(=S)NC(=O)c2sc3ccccc3c2Cl)cccc1C(=O)O	?	?	?	0.757µM*	3.98µM*	?
Cc1ccc(NC(=O)CCc2c(C)nn(-c3ccc(N4CCOCC4)nn3)c2C)c(C)c1	-4.3%	0.3%	-2.7%	-11.3%	.	7.5%
Cc1ccc(N2C(=O)N(CC(=O)Nc3c(C)cc(C)cc3Cl)C(=O)C2C)cc1 (centres undefined)	-1.0%	-5.0%	-4.8%	1.8%	.	11.4%
COc1ccc(OCC(=O)Nc2cccc(C(=O)Nc3ccccc3C(=O)O)c2)cc1	1.0%	0.3%	-1.8%	23.9µM*	12.9%	1.7%
Cc1ccc(C(=O)Nc2nc3ccc(S(=O)(=O)N4CCCC4)cc3s2)cc1	.	.	.	-4.8%	.	.
CCCc1ccc2oc(C(=O)N3CCCC3)c(C)c2c1	22.6%	?	?	21.3µM*	.	?
O=C(Cc1ccc(Cl)cc1)Nc1ccc(NC(=O)c2ccccc2)cc1	-0.7%	6.8%	3.4%	2.6%	0.6%[1.84 µM]	1.3%
COc1cccc(/C=C/C(=O)Nc2ccc3c(c2)OCCO3)c1OC	0.398µM*	1.3µM*	0.398µM*	0.757µM*	2.82µM*	?
Cc1csc2nc(NC(=O)c3ccccc3)sc(=O)c12	0.2%	?	17.5%	4.26µM*	.	?
O=C1N=c2ccccc2=C1c1sc(NS(=O)(=O)Cc2ccccc2)nc1O	1.5%	4.2%	-2.7%	10.7µM*	.	22.9%
CCCN(CC(=O)Nc1ccccc1C)C(=O)c1ccc(S(=O)(=O)N2CCCCC2)cc1	-5.7%	1.9%	-41.7%	6.8%	.	-0.9%
COc1cc(NC(=O)c2cccc(Cl)c2)ccc1NC(=O)c1cccs1	-4.0%	0.3%	-1.6%	-18.2%	.	?
CCn1c(=O)c(CCC(=O)N2CCN(c3ccccn3)CC2)c(C)c2c(C)nn(-c3ccccc3)c21	0.1%	-15.8%	-1.1%	2.4%	.	16.4µM*
CCOc1ccc(C(=O)COC(=O)c2cc(=O)[nH]c3ccccc23)cc1	-1.1%	1.1%	1.9%	1.35µM*	.	?
N/C(=N\OC(=O)c1ccc(=O)n(Cc2ccccc2)c1)c1ccccn1	0.2%	14.3%	2.9%	?	-4.5%	6.1%
O=C(Nc1ccc(N2CCCCCC2)cc1)c1ccccc1Cl	20.7%	?	?	10.7µM*	14.1µM*	?
COc1ccc(C(=O)NCC(c2cccs2)S(=O)(=O)c2ccc(C)cc2)cc1 (centres undefined)	.	.	.	-8.6%	.	.
CCCc1nnc(-c2ccc(OC)cc2)o1	15.8%	16.0%	16.5%	?	-18.3%	?
Cc1cc(Cl)ccc1OCC(=O)NNC(=O)c1ccco1	10.1%	?	25.7%	9.53µM*	.	?
CCCc1ccc2oc(C(=O)N(Cc3nccn3C)C(C)C)c(C)c2c1	18.2%	13.3%	26.9%	?	.	0.0%
Cc1ccc(/C=C(\C#N)C(=O)Nc2cccc(C)n2)cc1	4.3%	-3.0%	-2.1%	2.39µM*	.	-16.3%
COc1ccc(S(N)(=O)=O)cc1C(=O)OCCCOc1ccc(F)cc1	-4.3%	-5.2%	-8.6%	-1.1%	.	?
O=C1/C(=C/N(C(=O)c2ccco2)c2ccc(Cl)cc2)Sc2ccccc21	?	?	?	0.135µM*	14.1µM*	?
COc1cccc(NC(=O)CN(C)C(=O)c2cccnc2Nc2cccc(C(F)(F)F)c2)c1	-5.5%	-7.4%	-3.8%	1.4%	.	?
O=C(c1ccc(-c2ccccc2Cl)o1)N1CCN(S(=O)(=O)c2cccs2)CC1	?	0.2%	?	10.7µM*	.	?
COc1ccc(Nc2cc(C(=O)NCc3ccco3)c3ccccc3n2)c(OC)c1	-2.7%	-5.9%	-3.5%	15.1µM*	3.7%	?
COc1ccc(-n2nc(C(=O)O)cc2-c2ccccc2)cc1	-4.0%	1.7%	-1.2%	9.5%	.	0.8%

Screens deposited in PubChem BioAssay by National Center for Advancing Translational Sciences (NCATS).
